# Assay results taken from PubChem BioAssay AID1851 (National Center for Advancing Translational Sciences (NCATS), 2009).
# Among all 16,000 compounds or so, about 5,100 (32%) were called active. Another 25% or so got no clear call; they are omitted. The list shows a part of the results. Values without a mark were called inactive. Calls follow the shape of the dose curve; as a rule, active = well fitted curve in the direction sought with a large enough effect; inconclusive = small, poorly fitted or top-dose-only effect, or effect the other way; inactive = no such curve, though single readings can be large or run the other way.
# Molecular target: Cytochrome P450 3A4 (Homo sapiens) (UniProt P08684)
# Sequence (P08684 whole entry, looked up): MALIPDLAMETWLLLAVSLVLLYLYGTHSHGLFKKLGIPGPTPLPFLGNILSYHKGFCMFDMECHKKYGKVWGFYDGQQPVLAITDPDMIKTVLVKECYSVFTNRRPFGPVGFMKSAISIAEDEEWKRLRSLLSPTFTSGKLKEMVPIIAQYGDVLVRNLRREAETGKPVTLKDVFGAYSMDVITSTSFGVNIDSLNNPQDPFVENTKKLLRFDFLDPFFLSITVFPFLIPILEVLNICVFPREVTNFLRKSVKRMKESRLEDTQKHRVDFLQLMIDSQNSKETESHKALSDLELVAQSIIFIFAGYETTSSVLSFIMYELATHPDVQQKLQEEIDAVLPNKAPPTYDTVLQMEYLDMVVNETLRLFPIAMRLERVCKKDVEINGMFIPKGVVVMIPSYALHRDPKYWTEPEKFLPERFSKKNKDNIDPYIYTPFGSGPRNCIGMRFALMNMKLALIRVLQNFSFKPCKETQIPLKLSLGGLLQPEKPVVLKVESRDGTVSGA
# Experiment: Cytochrome panel assay with activity outcomes
# Conditions: recombinant CYP, pro-luciferin dealkylation, luminescence, p450-cyp3a4; series mostly up to 57.1 µM
# % is scaled to controls: 0 for no effect and ±100 for the full control effect.
SMILES,"activity, negative = inhibition",AC50
CCOC(=O)c1ccccc1OCc1cc(/C=N/n2cnnc2)ccc1OC,–,inactive
COC(=O)c1c(C)oc2ccc(N(C(=O)c3ccncc3)S(=O)(=O)c3ccccc3)cc12,–,7.08 µM (active)
CC(C)c1cccc2nc3c(c([Si](C)(C)C(C)(C)C)c12)Cn1c-3cccc1=O,–,12.6 µM (active)
Cc1ccc(S(=O)(=O)/N=C(/Nc2c(C)n(C)n(-c3ccccc3)c2=O)c2ccc(Cl)cc2)cc1,–,3.16 µM (active)
Cc1n[nH]c(C)c1S(=O)(=O)N1CCC(C(=O)O)CC1,3.15% [at 11.4 µM],–
Cn1c(=O)c2c(ncn2CC(COCc2ccccc2Cl)OCc2ccccc2Cl)n(C)c1=O (configuration not stated),–,7.94 µM (active)
CCn1c(SCC(=O)OC)nc2sc3c(c2c1=O)CCC3,–,inactive
NCS(=O)(=O)O,-9.19% [at 11.4 µM],–
CN(CCO)Cc1ncccc1O,-9.73% [at 11.4 µM],–
C=CCNC(=O)CC(=O)N/N=C/c1cccc(Br)c1,–,inactive
COc1ccc(C(=O)NNC(=S)NC(=O)c2ccco2)cc1,9.96% [at 2.29 µM],–
Cc1cc(NC(=O)COc2ccc(Cl)cc2Cl)n(-c2ccccc2)n1,-28.2% [at 11.4 µM],–
CCOc1ccc(/C=N/Nc2nc(N3CCCC3)nc(N3CCCC3)n2)cc1OC,–,12.6 µM (active)
COc1cc(COc2cc(N)c(Cl)cc2C(=O)CCC2CCN(CCNS(C)(=O)=O)CC2)cc(OC)c1,–,2 µM (active)
CN(C)/C(CN1CCN(C=O)CC1)=C1\N=C(c2ccccc2)OC1=O,–,inactive
COc1ccc2c(c1)c(CC(=O)O)c(C)n2C(=O)c1ccc(Cl)cc1,–,inactive
COCC(=O)N1CCC2(CC1)CN(Cc1cc(C(F)(F)F)cc(C(F)(F)F)c1)C2,–,inactive
CCc1ccc(OCC(=O)Nc2ccc(-c3nc4ccccc4o3)c(O)c2)cc1,–,inactive
O=C(COc1ccccc1-c1ccccc1)N/N=C/c1cccc2ccccc12,1.08% [at 2.29 µM],–
CCCCc1ccc(-c2csc(/C(C#N)=C/c3ccc(C)o3)n2)cc1,–,12.6 µM (active)
COc1ccc(-c2n[nH]c(C)c2-c2ccc(Cl)cc2)c(O)c1,–,14.1 µM (active)
O=[N+]([O-])c1ccc(Nc2nc(N/N=C\c3ccc4c(c3)OCO4)nc(N3CCCCC3)n2)cc1,–,1.26 µM (active)
Cc1cccc(C)c1NC(=O)C(c1ccc(Cl)cc1Cl)N1CCCCC1 (configuration not stated),–,3.98 µM (active)
CCCCC(=O)N/N=C(\C)CC(=O)Nc1cc(Cl)ccc1OC,–,4.47 µM (active)
COc1ccc(-n2cnc3sc(-c4ccccc4)cc3c2=O)cc1,13% [at 2.29 µM],–

SMILES,"activity, negative = inhibition",AC50
Cc1nc(SCC(=O)Nc2ccc3c(c2)OCCO3)c2oc3ccccc3c2n1,–,7.94 µM (active)
C=CCn1c(=O)c2c(nc(-c3ccc(S(=O)(=O)O)cc3)n2C)n(C)c1=O,–,inactive
CCOC(=O)C1=C(c2ccccc2)N=c2s/c(=C\c3cccc(O)c3)c(=O)n2C1c1cccs1 (configuration not stated),–,15.8 µM (active)
CC(=O)NCCn1c(SCC(=O)NCc2ccco2)nc2ccccc2c1=O,–,15.8 µM (active)
CSc1nc(N)nc(SCC(=O)Nc2ccc(Cl)cc2)c1C#N,–,inactive
COc1cccc(-c2cncnc2NC2CCNCC2)c1,–,inactive
Cc1ccc(C2C(C(=O)c3sc(C)nc3C)=C(O)C(=O)N2CCN2CCOCC2)o1 (configuration not stated),–,inactive
CCOc1ccc(NC(=O)CCNS(=O)(=O)c2ccc3c(c2)c(=O)n(C)c(=O)n3C)cc1,–,14.1 µM (active)
O=C(O)CCNc1ccccc1C(=O)O,-9.69% [at 11.4 µM],–
N#CCCn1c(=O)cnc2cnc(Oc3ccccc3)nc21,–,inactive
c1ccc(C(CCN2CC3CCC(CC3)C2)c2ccccc2)cc1,-1.84% [at 11.4 µM],–
Clc1ccc(-c2cc3ccccc3[nH]2)cc1,–,inactive
CCN=C1NN=C(c2ccc(C)cc2)CS1,–,15.8 µM (active)
NC(N)=N/N=C\c1ccc(O)c(C(=O)O)c1,-5.15% [at 11.4 µM],–
Cc1ncn(-c2ccccc2O)c1C,-10.7% [at 11.4 µM],–
CC(C)N=c1scc(-c2ccco2)n1/N=C/c1ccc(O)c(O)c1,–,12.6 µM (active)
COc1ccc(N2C(N)=NC(N)=NC2(C)C)cc1,–,inactive
Nc1ccc(S(=O)(=O)Nc2nccs2)cc1,-15.7% [at 25.6 µM],–
CC(C)(C)Cn1nc(-c2ccc(Cl)cc2)c2c(N)ncnc21,–,inactive
CCCc1nnc(SCC(=O)N2C(C)CCCC2C)n1CCCOC (configuration not stated),8.82% [at 2.29 µM],–
COc1cc(NC(=O)C2CCN(S(=O)(=O)c3cccc4nonc34)CC2)cc(OC)c1,–,3.16 µM (active)
COc1ccc(N2CCc3c(C)nc4c(OC)cc(OC)cc4c32)c(OC)c1,–,5.01 µM (active)
CCOC(=O)c1nnn(-c2nc(OC)nc(N3CCCCC3)n2)c1-c1ccccc1,–,15.8 µM (active)
CC(C)CNC(=O)O,-6.31% [at 11.4 µM],–
O=c1cc(CF)[nH]c(=S)[nH]1,-8.49% [at 11.4 µM],–

SMILES,"activity, negative = inhibition",AC50
COc1ccccc1CNC(=O)C1CCN(S(=O)(=O)N2CC(C)CC(C)C2)CC1 (configuration not stated),–,11.2 µM (active)
N#Cc1cccc(-c2nc3cnc(N4CCOCC4)nc3n(C[C@H]3CCCO3)c2=O)c1,–,inactive
COc1ccc(C(=O)N2CCC3(CCCN(C)C3)CC2)cc1,–,inactive
CN(C)C(=O)c1ccc(-c2nccc(NCc3cccs3)n2)cc1,–,25.1 µM (active)
COc1ccccc1CNc1ncncc1-c1ccc(C(=O)N(C)C)cc1,–,2.51 µM (active)
COc1ccc(OC)c(C(=O)CN2C(=O)NC(C)(c3ccccc3)C2=O)c1 (configuration not stated),–,10 µM (active)
COc1ccc(C(=O)NCCCN2CCOCC2)cc1OC,–,inactive
CS(=O)c1ccccc1-c1nc(-c2cc(C(F)(F)F)cc(C(F)(F)F)c2)no1 (configuration not stated),15.3% [at 2.29 µM],–
COC(=O)N1CCC[C@@]2(CCN(C(c3ccccc3)c3ccccc3)C2)C1,–,inactive
O=C(OCCN1CCCCC1)c1c[nH]c2ccccc12,–,inactive
CCOc1ccc2ccccc2c1C(=O)N[C@@H]1C(=O)N2[C@@H]1SC(C)(C)[C@@H]2C(=O)O,-1.29% [at 25.6 µM],–
COc1cccc(-c2nnc3sc(-c4ccc(C)cc4)nn23)c1,–,7.94 µM (active)
O=C(Nc1ccccc1N1CCOCC1)c1ccc([N+](=O)[O-])cc1,–,inactive
c1cncc(CNc2ncnc3ccc(-c4ccoc4)cc23)c1,–,1.58 µM (active)
CCCS(=O)(=O)N1CCCC(C(=O)NCCCOCC)C1 (configuration not stated),–,inactive
CCOC(=O)c1ccc(S(=O)(=O)N2CCN(C)CC2)cc1,–,inactive
CS(=O)(=O)N1N=C(c2ccc(Br)cc2)CC1c1ccc2c(c1)OCO2 (configuration not stated),–,1.78 µM (active)
CN1CCc2c(c3ccccc3n2C)C1,–,inactive
COc1ccc(CNc2ccnc(-c3cccc(C#N)c3)n2)c(OC)c1,–,2 µM (active)
CCOC(=O)c1[nH]c2cc3c(cc2c1NC(=O)CN1CCC2(CC1)OCCO2)OCO3,–,inactive
COC(=O)[C@H](CCSC)NC(=O)NCc1ccccc1F,–,15.8 µM (active)
CC1Cc2ccccc2N1C(=O)CCN1C(=O)C2C3C=CC(C3)C2C1=O (configuration not stated),–,1.41 µM (active)
N#CCCn1c(=O)cnc2cnc(N3CCNCC3)nc21,–,inactive
Cc1noc(C)c1-c1ccc2ncnc(N3CCN(C)CC3)c2c1,–,25.1 µM (active)
OC[C@@H](O)CN1CCN(c2ccccc2)CC1,-9.47% [at 25.6 µM],–

SMILES,"activity, negative = inhibition",AC50
CCN1CCN(c2cc(=O)n(-c3cc(Cl)ccc3C)c(=O)[nH]2)CC1,–,inactive
COc1ccc2c(c1)CCc1c(C(=O)N3CCCCCC3)noc1-2,–,14.1 µM (active)
CCOc1cc(CNCCc2ccc(S(N)(=O)=O)cc2)ccc1OCc1ccc(Cl)cc1,–,0.398 µM (active)
Clc1ccc(CSc2ncnc3c2ncn3[C@@H]2CCCCO2)cc1,11.8% [at 11.4 µM],–
CC1(C)CC(O)CC(C)(C)N1CC(O)COCCOc1ccc(Br)cc1 (configuration not stated),–,inactive
CCOC(=O)c1c(-c2ccc(C)o2)csc1NC(=S)NC(=O)N(C)C,–,15.8 µM (active)
C/C(Cn1nc([N+](=O)[O-])cc1C)=N\NC(=O)c1ccc(O)cc1O,-3.84% [at 2.29 µM],–
C[C@H](O/N=C1/[C@H]2O[C@@H]2[C@@H](O)[C@H]2[C@H]1CCn1c(=O)n(-c3ccccc3)c(=O)n12)c1cn([C@H]2COC[C@H]2O)nn1,-7.71% [at 11.4 µM],–
CCCCOc1ccc(C(=O)NCc2ccco2)cc1,–,inactive
CN(c1ccccc1)c1nc(-n2ccnc2)nc(-n2ccnc2)n1,–,0.891 µM (active)
CC1=C(C(=O)OCc2ccccc2)C(c2cccnc2)c2c(n(C)c(=O)n(C)c2=O)N1 (configuration not stated),–,11.2 µM (active)
FC(F)(F)c1nc2ccccc2nc1N/N=C\c1ccccc1,–,15.8 µM (active)
O=C(CS(=O)c1cccc(Cl)c1)Nc1ccccc1Cl (configuration not stated),–,14.1 µM (active)
NC1=NC2(CCCCCC2)n2c(nc3ccccc32)N1,–,inactive
Cc1cc([C@](C)(N)C(=O)O)ccc1P(=O)(O)O,–,inactive
Cc1occc1C(=O)NNC(=O)Cc1ccccc1,–,inactive
CCN(CC)c1ccc(NC(=O)c2cnn(CC)c2)cc1,–,inactive
CC(O)(CS(=O)(=O)Cc1ccc(Cl)cc1)C(=O)Nc1cccc(C(F)(F)F)c1 (configuration not stated),–,2 µM (active)
NCCNC(=S)S,-20.2% [at 11.4 µM],–
Cc1ccc(C)c(-c2nn(-c3cc(N4CCN(CCO)CC4)ccc3[N+](=O)[O-])c(=O)c3ccccc23)c1,–,12.6 µM (active)
Nc1cc(S(=O)(=O)O)cc2ccc(S(=O)(=O)O)cc12,-1.64% [at 11.4 µM],–
Cc1cc(C(=O)CSc2nnc(N)s2)c(C)n1CCc1ccc(F)cc1,–,0.316 µM (active)
